Sampled rows, rich in hits. Any-hit rate of the full collection: about 4.5%.
697 NFkB inh: inhibitors of PMA/ionomycin-induced NF-kB reporter, 697 cells, primary screen, B-cell NF-kB inhibitor project, cell-based, luminescence, uHTS; 697 B-cell NF-kB luciferase reporter, 16 h; inhibition, % at 4 µM; 330,000 compounds, 0.33% hits; in the data active means inhibition above about 35%
CSC inhib: cancer stem cell viability inhibitors, primary screen, luminescence. 300,000 compounds, 1.1% hits. cancer stem cell-like cells viability. inhibition, % at 7.5 µM; in the data active means inhibition above about 75%; tested in HMLE shEcad cells
Jurkat NFkB inh: inhibitors of induced NF-kB luciferase reporter, primary screen, TCR NF-kB activation inhibitor project, cell-based, luminescence, uHTS. Jurkat, PMA/ionomycin-induced NF-kB luciferase reporter. inhibition, % at 4 µM. 330,000 compounds, 0.53% hits; in the data active means inhibition above about 50%
Mdm2-MdmX inh: inhibitors of human Mdm2-MdmX association, primary screen, cell-based, luminescence, split luciferase, SaOS-2, uHTS; Protein Mdm4 (Homo sapiens) + E3 ubiquitin-protein ligase Mdm2 (Homo sapiens), …; 330,000 compounds, 3% hits; inhibition, % at 8 µM; SaOS-2 split-luciferase Mdm2/MdmX complementation;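 active means inhibition of at least 50% at 8 µM in the primary screen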
Target sequence (O15151 whole entry, looked up): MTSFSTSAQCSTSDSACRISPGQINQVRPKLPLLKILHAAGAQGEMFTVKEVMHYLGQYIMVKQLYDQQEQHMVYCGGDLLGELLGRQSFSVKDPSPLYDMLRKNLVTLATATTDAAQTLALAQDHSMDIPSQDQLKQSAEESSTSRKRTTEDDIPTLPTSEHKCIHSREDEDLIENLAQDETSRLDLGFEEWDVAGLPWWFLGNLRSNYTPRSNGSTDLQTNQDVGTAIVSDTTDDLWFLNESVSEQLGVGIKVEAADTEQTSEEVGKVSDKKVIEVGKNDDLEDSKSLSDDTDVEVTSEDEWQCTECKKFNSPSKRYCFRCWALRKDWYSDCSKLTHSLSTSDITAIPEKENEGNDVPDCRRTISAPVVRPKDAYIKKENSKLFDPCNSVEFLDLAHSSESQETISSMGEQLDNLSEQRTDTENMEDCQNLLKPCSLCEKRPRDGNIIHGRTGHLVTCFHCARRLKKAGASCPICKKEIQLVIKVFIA
Target sequence (Q00987 whole entry, looked up): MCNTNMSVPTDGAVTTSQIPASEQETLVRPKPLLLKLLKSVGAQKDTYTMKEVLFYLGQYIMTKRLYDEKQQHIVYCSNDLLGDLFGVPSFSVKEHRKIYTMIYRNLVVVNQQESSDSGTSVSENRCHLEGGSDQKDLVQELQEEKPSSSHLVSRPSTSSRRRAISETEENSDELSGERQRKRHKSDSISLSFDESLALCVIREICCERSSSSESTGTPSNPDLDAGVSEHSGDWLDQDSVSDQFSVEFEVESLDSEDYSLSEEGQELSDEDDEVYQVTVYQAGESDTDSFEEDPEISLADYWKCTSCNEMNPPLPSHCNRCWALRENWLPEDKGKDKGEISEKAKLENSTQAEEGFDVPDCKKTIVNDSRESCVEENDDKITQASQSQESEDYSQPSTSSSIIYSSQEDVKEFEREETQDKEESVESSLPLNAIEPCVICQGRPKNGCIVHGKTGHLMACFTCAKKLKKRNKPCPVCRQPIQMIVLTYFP
Beta apoptosis: inhibitors of cytokine-induced beta cell apoptosis, primary screen, luminescence; INS-1E cytokine-induced death, ATP luminescence, 48 h; percent of positive-control rescue, neutral wells zero; AID 435005, 2010; protection from apoptosis, % (concentration not given with the values); 300,000 compounds, 0.8% hits;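 active means Every replicate reaches about 75%, or at least half do and their mean reaches it too, limit read from the data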;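 further: higher means more ATP so stronger rescue from cytokine killing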
Gli-Sufu antag: Gli-Sufu pathway antagonists, primary screen, luciferase luminescence, Sufu-KO-LIGHT cells, uHTS; Sufu-KO-LIGHT fibroblasts, Gli luciferase reporter luminescence; inhibition, % at 5 µM; 340,000 compounds, 0.74% hits; AID 588413, 2011;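 active means inhibition above about 55%, limit read from the data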
Gli-Sufu confirm: Gli-SUFU pathway antagonists, confirmation, single concentration, luciferase luminescence, Sufu-KO-LIGHT cells. shares compounds with Gli-Sufu antag. Gli luciferase reporter. inhibition, % at 5 µM. 2,500 compounds, 40% hits;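 active means mean inhibition at 5 µM reaching about 45%, limit read from the data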
Gli cytotox: cytotoxicity in Sufu-KO-LIGHT cells, confirmation, cytotoxicity control for Gli-SUFU antagonist project, cell-based, ATP luminescence, single concentration | shares compounds with Gli-Sufu antag | cytotoxicity, % at 5 µM | 2,500 compounds, 32% hits | AID 651994, 2013;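 active means mean cytotoxicity at 5 µM above about 25%, limit read from the data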;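 further: cells exposed to compound overnight for roughly 16 to 18 hours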
Wnt3a counter: Wnt3a reporter signal inhibition, confirmation, counter-screen for Gli-SUFU antagonist project, Wnt-LIGHT cells, luminescence, single concentration; shares compounds with Gli-Sufu antag; Wnt3a-driven luciferase reporter; inhibition, % at 6.25 µM; 2,500 compounds, 20% hits;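 active means mean inhibition above about 25%, limit read from the data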
Of the large screens only hits and unclear results are named; the others gave an inactive call (follow-up assays come after a bar, where shown).

CCOC(=O)c1ccc(NC(=O)c2ccc[n+]([O-])c2)cc1	Gli-Sufu antag 57.8 | Gli-Sufu confirm inactive | Gli cytotox inactive | Wnt3a counter inactive
COc1ccc(Cl)cc1NC(=O)CN(C)C(=O)c1n[nH]c2ccccc12	none
CCc1cccc(OCC(=O)Nc2ccc(C)c(S(=O)(=O)N3CCCCCC3)c2)c1	none
COc1cc(SC)ccc1C(=O)Nc1ncc(Cl)cc1Cl	none
Cc1ccc(-n2c(-c3ccc(Cl)cc3)c[n+]3c2CCC3)cc1	Gli-Sufu antag 76.2 | Gli-Sufu confirm 77.2 | Gli cytotox 37.4 | Wnt3a counter inactive
CCOc1ccc(-c2nnc(-c3ccccc3)n2-c2ccccc2)cc1	none
CN1CCc2c(sc(NC(=O)c3ccc(S(=O)(=O)N4CCCC4)cc3)c2C(N)=O)C1	none
COc1ccc(N2CCN(C3CCCN(C(=O)c4ccoc4)C3)CC2)cc1 (stereo not given)	Gli-Sufu antag 55 | Gli-Sufu confirm inactive | Gli cytotox inactive | Wnt3a counter inactive
COc1ccccc1NC(=O)CN(c1ccccc1)S(=O)(=O)c1ccccc1	none | Gli-Sufu confirm inactive | Gli cytotox inactive | Wnt3a counter inactive
CC(C)(C)c1ccc(S(=O)(=O)NCC2CCCO2)cc1 (stereo not given)	Gli-Sufu antag 62.5 | Gli-Sufu confirm inactive | Gli cytotox inactive | Wnt3a counter inactive
O=C(NCC(c1ccco1)N1CCCC1)c1ccc(Cl)c(S(=O)(=O)N2CCc3ccccc32)c1 (stereo not given)	Beta apoptosis 75, Gli-Sufu antag 67 (no result: CSC inhib) | Gli-Sufu confirm 59 | Gli cytotox 34 | Wnt3a counter 28
CCCCn1c(N)c(N(CC(C)C)C(=O)CCCn2c(=O)oc3ccccc32)c(=O)[nH]c1=O	none
COc1cccc(N(CC(=O)Nc2cccc(C(C)=O)c2)S(C)(=O)=O)c1	Gli-Sufu antag 77.4 | Gli-Sufu confirm inactive | Gli cytotox inactive | Wnt3a counter inactive
COc1ccccc1C=NN=C1c2ccccc2-c2ccccc21	none (no result: 697 NFkB inh, CSC inhib, Jurkat NFkB inh, Mdm2-MdmX inh, Beta apoptosis)
COC(=O)c1ccc(OCC(O)CN2CCc3cc(OC)c(OC)cc3C2c2ccccc2)cc1 (stereo not given)	Gli-Sufu antag 58 | Gli-Sufu confirm inactive | Gli cytotox inactive | Wnt3a counter inactive
CCN(CC)C(=O)c1ccc(S(=O)(=O)N2CCC(c3nc4ccccc4s3)CC2)cc1	Beta apoptosis 100, Gli-Sufu antag 59 | Gli-Sufu confirm inactive | Gli cytotox inactive | Wnt3a counter inactive
O=C(c1cc2nc(-c3ccccc3)cc(C(F)(F)F)n2n1)N1CCOCC1	none
CCOc1ccc(OCc2ccc(C(=O)NC(C)(C)C)o2)cc1	none | Gli-Sufu confirm inactive | Gli cytotox inactive | Wnt3a counter inactive
O=C(O)C1CCN(S(=O)(=O)Cc2ccccc2)CC1	none
O=C1C(Cc2cccc([N+](=O)[O-])c2)SC(=Nc2ccccc2)N1c1ccccc1 (stereo not given)	Gli-Sufu antag 61.6 (no result: CSC inhib, Beta apoptosis) | Gli-Sufu confirm inactive | Gli cytotox inactive | Wnt3a counter inactive
COc1ccc(NC(=O)C2CCN(S(=O)(=O)c3ccc(N4CCCC4=O)cc3)CC2)cc1OC	none | Gli-Sufu confirm inactive | Gli cytotox inactive | Wnt3a counter inactive
O=C(c1ccc(CS(=O)c2ccc(F)cc2)o1)N1CCN(C2CCCCC2)CC1 (stereo not given)	none
CCc1ccccc1NC(=O)CN(c1cccc(OC)c1)S(C)(=O)=O	Gli-Sufu antag 92.2 | Gli-Sufu confirm inactive | Gli cytotox inactive | Wnt3a counter inactive
c1ccc(Nc2ncnc3sc4c(c23)CCC4)cc1	none (no result: CSC inhib, Beta apoptosis)
CC1=CC(C)(C)N=C(Nc2nc(C)c3cc(C)cc(C)c3n2)N1	none | Gli-Sufu confirm inactive | Gli cytotox inactive | Wnt3a counter inactive
O=C(C1CCC(C(=O)N2CCCCC2)CC1)N1CCCCC1 (stereo not given)	none (no result: Beta apoptosis)
CN(C)S(=O)(=O)c1ccc(C(=O)NN2C(=O)NC3(CCCCC3)C2=O)cc1	none (no result: CSC inhib, Beta apoptosis)
CC[C@@H](C)[C@H](C(CC(=O)N1CCCC1[C@@H](OC)[C@H](C)C(=O)N[C@H](Cc1ccccc1)c1nccs1)OC)N(C)C(=O)[C@H](NC(=O)[C@@H](C(C)C)N(C)C)C(C)C (stereo not given in full)	none (no result: 697 NFkB inh, CSC inhib, Jurkat NFkB inh, Mdm2-MdmX inh, Beta apoptosis) | Gli-Sufu confirm 70 | Gli cytotox 62 | Wnt3a counter 40
Cc1cn2c(-c3ccncc3)nnc2s1	none | Gli-Sufu confirm inactive | Gli cytotox inactive | Wnt3a counter inactive
C/C(N)=C(/C#N)C(=O)COC(=O)c1ccncc1	Gli-Sufu antag 95.1 | Gli-Sufu confirm inactive | Gli cytotox inactive | Wnt3a counter inactive
O=C(NC(=S)Nc1ccccc1O)c1cccnc1	Gli-Sufu antag 81.5 | Gli-Sufu confirm inactive | Gli cytotox inactive | Wnt3a counter inactive
CN(C)S(=O)(=O)c1cccc(C(=O)OCC(=O)Nc2sccc2C#N)c1	Gli-Sufu antag 99 | Gli-Sufu confirm inactive | Gli cytotox inactive | Wnt3a counter inactive
O=C(CSCc1ccc(Cl)cc1Cl)Nc1ccccc1C(=O)Nc1ccc(C(=O)O)cc1	none | Gli-Sufu confirm inactive | Gli cytotox inactive | Wnt3a counter inactive
COc1ccc(NS(=O)(=O)c2ccc(NC(=O)c3ccc(CN4CCOCC4)cc3)cc2)cc1	Gli-Sufu antag 57 | Gli-Sufu confirm inactive | Gli cytotox inactive | Wnt3a counter inactive
Cc1cc(C)c2c(CN3CCCCC3)cc(=O)oc2c1	none
Cc1ccc2c(c1)[nH]c1c(N3CCN(Cc4ccccc4)CC3)ncnc12	Beta apoptosis 113, Gli-Sufu antag 68 | Gli-Sufu confirm 63 | Gli cytotox 30 | Wnt3a counter inactive
CC(=O)c1ccc(S(=O)(=O)Oc2ccc(-c3ccc(C(=O)O)cc3)cc2)cc1	none
O=C(CSc1nnc(NC(=O)c2c(F)cccc2F)s1)NC1CCCCC1	none
COc1ccc(S(=O)(=O)N2CCN(C(=O)Nc3ccccc3OC)CC2)cc1	none (no result: Beta apoptosis)
Cc1ccc(NC(=S)Nc2ccc(OC(F)F)c(Cl)c2)cc1Cl	Gli-Sufu antag 56 (no result: 697 NFkB inh, Jurkat NFkB inh, Mdm2-MdmX inh) | Gli-Sufu confirm inactive | Gli cytotox inactive | Wnt3a counter inactive
FC(F)Sc1ccc(-n2c(-c3ccc(Cl)cc3)c[n+]3c2CCC3)cc1	none | Gli-Sufu confirm inactive | Gli cytotox inactive | Wnt3a counter inactive
COc1ccc(N/C=C(\C#N)S(=O)(=O)c2ccc(Cl)cc2)c(OC)c1	Gli-Sufu antag 65 | Gli-Sufu confirm inactive | Gli cytotox inactive | Wnt3a counter inactive

Source: PubChem
